From the supplement of paper PMC13380429

How the values were obtained:
[1] = tested on: Vero E6 infected with SARS-CoV-2; test: morphology score (similarity to uninfected cells); higher = more like uninfected cells; settings: 24 h
[2] = tested on: Vero E6 infected with SARS-CoV-2; test: SARS-CoV-2 infection rate relative to infected DMSO; higher = more infection, active = 60 or less; settings: 24 h

Compound	morphology score [1]	SARS-CoV-2 infection rate [2]
Cc1ccc(NC2=NCCN2)c(Cl)c1 [tolonidine] (10 µM)	-0.0217	98.5% (inactive)
CCc1[nH]c(=O)[nH]c1C(=O)c1ccncc1 [piroximone] (10 µM)	0.142	100% (inactive)
COc1cccc(-c2cc(NCc3ccc4c(c3)OCO4)nc(N)n2)c1 (10 µM)	-0.021	111% (inactive)
CC(C)c1cccc2c(-c3ccccc3)cc(-c3ccc(-c4ccc(C(=O)O)cc4)[nH]3)nc12 (10 µM)	0.104	87.5% (inactive)
Nc1ccc(-c2nc3ccc(-c4nc5ccc(N)cc5[nH]4)cc3[nH]2)cc1 (10 µM)	-0.218	108% (inactive)
Cc1[nH]c2ccc(Cl)cc2c1C1=CCNCC1 (10 µM)	0.432	76% (inactive)
COc1ccc(/C=C\c2cc(OC)c(OC)c(OC)c2)cc1OP(=O)(O)O [fosbretabulin] (0.833333 µM)	0.0485	112% (inactive)
CCOc1ccc2ccccc2c1C(=O)N[C@@H]1C(=O)N2[C@@H]1SC(C)(C)[C@@H]2C(=O)O [nafcillin] (10 µM)	-0.164	112% (inactive)
CCOC(=O)c1ncn2c1CN(C)C(=O)c1cc(F)ccc1-2 [flumazenil] (10 µM)	0.0898	88.5% (inactive)
OCc1ccc(O[C@@H]2O[C@H](CO)[C@@H](O)[C@H](O)[C@H]2O)cc1 [gastrodin] (10 µM)	0.19	106% (inactive)
COc1ccc2cccc(N3CCN(CCNC(=O)c4ccc(F)cc4)CC3)c2c1 (10 µM)	0.241	103% (inactive)
O=Cc1cn(Cc2ccc(Cl)cc2)c2ccccc12 [oncrasin-1] (10 µM)	0.108	110% (inactive)
CC1(C)C(=O)N(c2ccc(C#N)c(C(F)(F)F)c2)C(=O)N1CCCCO (10 µM)	-0.0623	100% (inactive)
O=c1[nH]c2ccccc2n1C1CCN(CCOc2ccccc2)CC1 [oxiperomide] (0.833333 µM)	-0.0147	104% (inactive)
NC(=O)C(c1ccccc1)(c1ccc(F)cc1)c1ccc(F)cc1 [senicapoc] (10 µM)	-0.127	114% (inactive)
CCOC(=O)[C@@]1(CCCCCCOc2ccc(Cl)cc2)CO1 [etomoxir] (10 µM)	-0.0546	109% (inactive)
O=C(Nc1cccc(Nc2ncc(Br)c(NCCc3cnc[nH]3)n2)c1)N1CCCC1 (10 µM)	-0.00186	110% (inactive)
Fc1ccc(C(OCCN2CCN(CCCc3ccccc3)CC2)c2ccc(F)cc2)cc1 [vanoxerine] (0.833333 µM)	0.275	86% (inactive)
C(#Cc1nc2ncccc2nc1OCCN1CCCC1)c1ccccc1 (0.833333 µM)	0.0988	86% (inactive)
C[C@H](NC(=O)CNC(=O)c1cccc(Cl)c1)c1ccccc1 (10 µM)	0.0656	102% (inactive)

Compound	morphology score [1]	SARS-CoV-2 infection rate [2]
NC[C@H]1CC[C@H](C(=O)O)CC1 [tranexamic-acid] (10 µM)	0.0762	108% (inactive)
CN(C)C(=O)[C@H](O)[C@H](Cc1ccccc1)NC(=O)c1cc2cc(Cl)ccc2[nH]1 (10 µM)	0.225	102% (inactive)
Cc1ccc(-c2c(-c3nn(C)c4ncnc(N5CC[C@H](N6CCCCC6)C5)c34)cnn2C)cc1 (10 µM)	0.14	100% (inactive)
O=C1CCC(N2C(=O)c3ccccc3C2=O)C(=O)N1 (stereo unspecified) [thalidomide] (10 µM)	-0.223	104% (inactive)
O=C1CCCN1CC#CCN1CCCC1 [oxotremorine-sesquifumarate] (10 µM)	0.062	100% (inactive)
Cc1ccc(C(=O)NCCCCCC(=O)Nc2ccccc2N)cc1 (0.833333 µM)	-0.0541	120% (inactive)
COc1ccccc1C(=O)Nc1cc2c(cc1N1CCCC1)n(C)c(=O)n2C (10 µM)	0.0131	93.5% (inactive)
CC(C)C[C@@H](NC(=O)[C@H](C)NC(=O)CNC(=O)[C@@H](NC=O)C(C)C)C(=O)N[C@@H](C)C(=O)N[C@@H](C(=O)N[C@H](C(=O)N[C@@H](C(=O)N[C@@H](Cc1c[nH]c2ccccc12)C(=O)N[C@H](CC(C)C)C(=O)N[C@@H](Cc1c[nH]c2ccccc12)C(=O)N[C@H](CC(C)C)C(=O)N[C@@H](Cc1c[nH]c2ccccc12)C(=O)N[C@H](CC(C)C)C(=O)N[C@@H](Cc1c[nH]c2ccccc12)C(=O)NCCO)C(C)C)C(C)C)C(C)C [gramicidin] (10 µM)	-0.258	100% (inactive)
O=C1NC(=O)C(c2ccccc2)(c2ccccc2)N1 [phenytoin] (10 µM)	0.168	97% (inactive)
CCN(CC)CCOC(=O)C1(c2ccccc2)CCCC1 [caramiphen] (10 µM)	0.145	95.5% (inactive)
C[N+]1(C)CCc2cc3c(cc2[C@H]1[C@@H]1OC(=O)c2c1ccc1c2OCO1)OCO3 [bicuculline-methochloride-(-)] (10 µM)	-0.156	110% (inactive)
OCc1cccnc1 [nicotinyl-alcohol-tartrate] (10 µM)	-0.13	118% (inactive)
CC(=O)c1cnc2ccc(-c3cc(Cl)c(O)c(Cl)c3)nc2c1N[C@H]1CC[C@H](CN(C)C)CC1 (0.833333 µM)	0.294	96% (inactive)
CCN(CC)CCOCCOC(=O)C(CC)(CC)c1ccccc1 [oxelaidin] (10 µM)	0.423	73.5% (inactive)
[N-]=[N+]=CC(=O)CC[C@H](N)C(=O)O [6-diazo-5-oxo-L-norleucine] (10 µM)	0.196	93.5% (inactive)
COc1cc(OC)c(C(=O)CCCCN2CCC3(CC2)NC(=O)NC3=O)cc1NS(=O)(=O)c1ccc(C(F)(F)F)cc1 (10 µM)	0.222	93% (inactive)
CCC(=O)OCC(=O)[C@@]1(OC(=O)CC)[C@@H](C)C[C@H]2[C@@H]3CCC4=CC(=O)C=C[C@]4(C)[C@@]3(Cl)[C@@H](O)C[C@@]21C [beclomethasone-dipropionate] (10 µM)	0.126	105% (inactive)
CS(=O)(=O)Nc1ccc([N+](=O)[O-])cc1Oc1ccccc1 [nimesulide] (10 µM)	0.0266	105% (inactive)
COc1cccc(-c2ccc([C@@H](Oc3cc(-c4ccc(C[C@H](N)C(=O)O)cc4)nc(N)n3)C(F)(F)F)cc2)c1 (10 µM)	0.0975	102% (inactive)
Cc1ncc[nH]1 [2-methylimidazole] (10 µM)	0.049	95% (inactive)

Compound	morphology score [1]	SARS-CoV-2 infection rate [2]
O=C1c2ccccc2C(=O)C1c1ccc(Cl)cc1 [chlorindione] (10 µM)	0.011	102% (inactive)
CC(=O)O/N=C1\C(=O)N(Cc2cc(Cl)ccc2Cl)c2ccc(Cl)cc21 (10 µM)	0.395	76% (inactive)
O=S(=O)(Cc1ccccc1)Nc1ccc(-c2ccc3c(cnn3-c3ccc(F)cc3)c2)c(C(F)(F)F)c1 (10 µM)	0.22	91.5% (inactive)
CC1CC(OC(=O)C(O)c2ccccc2)CC(C)(C)C1 (stereo unspecified) [cyclandelate] (10 µM)	0.115	98% (inactive)
Cn1cc([S+](C)[O-])c(=O)c2ccc(F)cc21 (stereo unspecified) [flosequinan] (10 µM)	0.195	96.5% (inactive)
CCC(=O)O[C@]1(C(=O)CCl)[C@@H](C)C[C@H]2[C@@H]3C[C@H](F)C4=CC(=O)C=C[C@]4(C)[C@@]3(F)[C@@H](O)C[C@@]21C [halobetasol-propionate] (10 µM)	0.0989	106% (inactive)
CCCCCNC(=N)N/N=C/c1c[nH]c2ccc(OC)cc12 [tegaserod] (10 µM)	0.0727	100% (inactive)
O=C1[C@H]2CCCC[C@H]2C(=O)N1CCCCN1CCN(c2nsc3ccccc23)CC1 [perospirone] (10 µM)	0.0481	115% (inactive)
O=C(CC12CC3CC(CC(C3)C1)C2)Nc1cccc2nc(NCCNCCO)ccc12 (10 µM)	-0.132	116% (inactive)
CC(C)[C@@H](CN1CC[C@@](C)(c2cccc(O)c2)[C@@H](C)C1)NC(=O)[C@H]1Cc2ccc(O)cc2CN1 (10 µM)	-0.0336	99.5% (inactive)
O=S(=O)(O)c1ccc(-c2c3nc(c(-c4ccc(S(=O)(=O)O)cc4)c4ccc([nH]4)c(-c4ccc(S(=O)(=O)O)cc4)c4nc(c(-c5ccc(S(=O)(=O)O)cc5)c5ccc2[nH]5)C=C4)C=C3)cc1 (10 µM)	-0.0273	102% (inactive)
Cc1cc(C(=O)O)sc1C(N)C(=O)O (stereo unspecified) (10 µM)	-0.0491	95% (inactive)
C[n+]1c2cc(N)ccc2cc2ccc(N)cc21 [acriflavinium] (0.833333 µM)	0.0932	98.5% (inactive)
CCOC(=O)[C@H](CCc1ccccc1)N[C@H]1CCc2ccccc2N(CC(=O)O)C1=O [benazepril] (10 µM)	0.413	90.5% (inactive)
CC[C@@]1([C@H]2O[C@H]([C@H]3O[C@@](O)(CO)[C@H](C)C[C@@H]3C)C[C@H]2C)CC[C@H]([C@@]2(C)CC[C@]3(C[C@H](O)[C@@H](C)[C@@H]([C@H](C)[C@H](OC)[C@@H](C)C(=O)O)O3)O2)O1 (10 µM)	0.556	39% (active)
CNC(=O)c1ccc(Nc2ncc(C(F)(F)F)c(NCc3nccnc3N(C)S(C)(=O)=O)n2)cc1 [defactinib] (0.833333 µM)	0.0478	100% (inactive)
CC(C)[C@H]1c2ccc(F)cc2CC[C@@]1(CCN(C)CCCc1nc2ccccc2[nH]1)OC(=O)C1CC1 (0.833333 µM)	0.0422	98% (inactive)
Cc1ccc(C(=O)N(CCCN)[C@@H](c2oc3cc(Cl)ccc3c(=O)c2Cc2ccccc2)C(C)C)cc1 (0.833333 µM)	-0.422	115% (inactive)
